RAD54 inh: inhibitors of human RAD54 branch migration | Q92698 | RAD54 Holliday junction branch migration, FAM/BHQ fluorescence | inhibition, % at 10.4 µM | 360,000 compounds, 0.14% hits;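 active = mean normalized replicate activity at least 40 and at least half of replicates scoring 40 or more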;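 note: 0% = median of neutral control wells and 100% = median of positive control wells; inhibitors cause a drop in the FAM fluorescence signal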
Target sequence (Q92698 whole entry, looked up): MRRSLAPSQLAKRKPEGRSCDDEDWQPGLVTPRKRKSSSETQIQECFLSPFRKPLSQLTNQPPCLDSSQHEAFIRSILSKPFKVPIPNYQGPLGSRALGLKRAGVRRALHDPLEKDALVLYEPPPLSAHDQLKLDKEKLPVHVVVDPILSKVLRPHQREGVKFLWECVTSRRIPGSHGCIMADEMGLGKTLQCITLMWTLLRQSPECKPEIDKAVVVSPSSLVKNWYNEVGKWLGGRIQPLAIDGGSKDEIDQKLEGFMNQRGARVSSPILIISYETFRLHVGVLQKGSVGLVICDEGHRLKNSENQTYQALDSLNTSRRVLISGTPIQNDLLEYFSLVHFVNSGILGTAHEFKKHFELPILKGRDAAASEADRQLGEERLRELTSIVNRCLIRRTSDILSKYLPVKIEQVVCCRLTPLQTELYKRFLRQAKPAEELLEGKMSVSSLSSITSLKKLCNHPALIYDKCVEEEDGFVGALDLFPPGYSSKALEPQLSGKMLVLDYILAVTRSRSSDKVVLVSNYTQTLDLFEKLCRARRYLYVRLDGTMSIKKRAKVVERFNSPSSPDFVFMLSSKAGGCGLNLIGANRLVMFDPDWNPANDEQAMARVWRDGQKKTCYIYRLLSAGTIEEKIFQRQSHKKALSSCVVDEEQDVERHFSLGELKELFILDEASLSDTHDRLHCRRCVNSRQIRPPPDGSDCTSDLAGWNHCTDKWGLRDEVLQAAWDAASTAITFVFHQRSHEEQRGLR
CFTR F508del cor: correctors of CFTR F508del function in bronchial epithelial cells. CFBE cells, YFP halide quenching; stimulated with forskolin plus potentiator P3; % fluorescence drop versus neutral controls. activity (quench increase), % at 7.58 µM. 350,000 compounds, 0.36% hits;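 active = mean added fluorescence quench of at least 8% versus neutral control, with both replicates also reaching 8%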;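 note: cells transiently co-express mutant CFTR-F508del with the halide-sensitive YFP; corrector assay measuring rescue of mutant channel to the surface after 24 h compound exposure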
RAD52 inh: RAD52 (human) annealing inhibition | inhibition, % at 18.7 µM | AID 651710 | recombinant RAD52 DNA annealing, FRET fluorescence | 360,000 compounds, 0.46% hits | P43351;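 active = every replicate showing at least 50% inhibition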
INS-1E GSIS act: primary screen for activators of insulin secretion dependent on glucose, INS-1E cells, GLuc reporter luminescence. INS-1E GLuc reporter insulin secretion, 2-3 h. activation, % at 16.6 µM. 370,000 compounds, 0.61% hits. AID 743287;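 active = lowest replicate activation of at least 40%, so every replicate reaches that level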;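 note: 0% = median of neutral control wells and 100% = median of IBMX positive control wells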
EWS-Fli block: inhibitors of EWS/Fli oncoprotein transcriptional activity. 350,000 compounds, 0.67% hits. inhibition, % at 12.6 µM. A673 NR0B1-luciferase reporter, viability-normalised;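 active = mean inhibition of at least 50% after viability correction, with every replicate also passing that limit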;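 note: firefly luciferase signal divided by Alamar Blue viability fluorescence both relative to DMSO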
LGR2 inh: blocks bursicon-induced cAMP signaling via Drosophila LGR2; HEK293 LGR2, CRE-luciferase, bursicon-stimulated, 4 h; inhibition, % at 9.99 µM; 380,000 compounds, 0.35% hits;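 active = drop in luminescence signal, shown as inhibition above about 50% in the replicate tests, limit read from the data, passing the limit was not always enough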;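 note: agonist challenge used bursicon conditioned medium at about half maximal strength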
* = called active by the depositor. Shown are actives, neighbours in structure and some others; about 1.8% of the full set was active somewhere.

`C[C@H]1CC(=O)N[C@H](c2ccccc2)C/C=C\C[C@@H](c2ccccc2)NC1=O` gave INS-1E GSIS act 11.9.
`COc1ccc(NS(=O)(=O)c2cc(C(=O)O)ccc2C)cc1` gave RAD54 inh 4.7, CFTR F508del cor 0.0, RAD52 inh -10.0, INS-1E GSIS act 6.3, EWS-Fli block -0.3 and LGR2 inh 18.4.
For CN(C)CCNc1c2c(nc3ccccc13)CCC2 the results were RAD54 inh 34.6, CFTR F508del cor 6.0, RAD52 inh 47.4, INS-1E GSIS act 7.9, EWS-Fli block 14.3 and LGR2 inh -0.9.
COc1ccc(CN(C)C[C@@H]2Oc3ccc(NC(=O)Nc4ccc5c(c4)OCO5)cc3C(=O)N([C@@H](C)CO)C[C@H]2C)cc1 was read as RAD54 inh 61.3*, CFTR F508del cor -1.3, RAD52 inh 15.0, INS-1E GSIS act -8.7, EWS-Fli block 3.3 and LGR2 inh 7.7.
For N#CC1=C(N)Oc2n[nH]c(-c3ccc(F)cc3)c2C1c1cccnc1 (stereo not drawn) the results were RAD54 inh -1.5, INS-1E GSIS act 56.2* and LGR2 inh 6.0.
`OC(c1ccccc1)(c1ccccc1)C1CCN(CCCOc2ccc(-c3ccc(F)cc3F)cc2)CC1` gave CFTR F508del cor 3.5, RAD52 inh -6.4, INS-1E GSIS act 249.3*, EWS-Fli block 31.4 and LGR2 inh 1.1.
For Cc1ccc([N+](=O)[O-])cc1S(=O)(=O)Nc1cccc(-c2ccc(N3CCCC3)nn2)c1 the results were RAD54 inh -10.4, CFTR F508del cor -1.8, RAD52 inh 1.1, INS-1E GSIS act -2.8, EWS-Fli block -28.4 and LGR2 inh -8.7.
For Cn1c(=N)n(CC(=O)c2ccc(F)cc2)c2ccccc21 the results were RAD54 inh -0.6, CFTR F508del cor 1.4, RAD52 inh -14.4, INS-1E GSIS act -15.5, EWS-Fli block 77.6* and LGR2 inh -1.8.
`O=Cc1ccc(NC(=O)CCCCCCC(=O)NOCc2ccccc2)cc1` gave RAD54 inh -8.6, CFTR F508del cor -0.9, RAD52 inh 3.2 and EWS-Fli block -0.7.
CN(Cc1ccc(Cl)c(Cl)c1)C(c1cc2ccccc2o1)c1nnnn1C(C)(C)C (stereo not drawn) was read as CFTR F508del cor -2.8, RAD52 inh 0.8, INS-1E GSIS act 5.7, EWS-Fli block 4.2 and LGR2 inh 13.0.
For O=C(NCCOc1ccccc1)[C@@H]1CCCN1C(=O)c1cccs1 the results were RAD54 inh -0.8, CFTR F508del cor 7.3, RAD52 inh -12.1, EWS-Fli block 2.2 and LGR2 inh inconclusive.
`CCOC(=O)c1nc(C)sc1-c1ccnn1S(=O)(=O)c1ccccc1C(F)(F)F` gave RAD54 inh -1.6, CFTR F508del cor 9.8*, RAD52 inh -9.5 and EWS-Fli block 17.4.
For COc1cc(CNC(C)c2ccccc2)cc(Br)c1OCc1ccccc1 (stereo not drawn) the results were RAD54 inh 0.5, CFTR F508del cor 3.7, RAD52 inh -2.8, INS-1E GSIS act -14.1, EWS-Fli block 37.6 and LGR2 inh 13.0.
For N#CC1=C(N)Oc2c(ccc3cccnc23)C1c1ccccc1 (stereo not drawn) the results were RAD54 inh -11.7, CFTR F508del cor 17.0*, RAD52 inh -31.6, INS-1E GSIS act 16.3, EWS-Fli block 58.8* and LGR2 inh 8.5.
Screening COc1ccccc1NC(=O)NCc1ccc(C)n1C returned RAD54 inh -4.5, CFTR F508del cor -2.0, RAD52 inh -13.2, INS-1E GSIS act 3.6, EWS-Fli block -3.9 and LGR2 inh 13.5.
O=C(NCc1ccccn1)c1coc(=O)c(Br)c1 was read as RAD54 inh -5.8, INS-1E GSIS act 101.6* and LGR2 inh -23.5.
For CCc1cc2cccc(C)c2nc1SCC(=O)NC1CCCC1 the results were RAD54 inh -6.3, CFTR F508del cor -2.8, RAD52 inh -11.0, INS-1E GSIS act 14.4, EWS-Fli block -12.2 and LGR2 inh -3.6.
COc1ccc(-c2ccc(SCc3ccccn3)nn2)cc1OC was read as CFTR F508del cor 3.4, RAD52 inh 0.5, INS-1E GSIS act 83.2*, EWS-Fli block -5.3 and LGR2 inh -37.0.
Screening CCOC(=O)N1CCN(C(=O)C2CCN(C(=O)c3ccccc3C)CC2)CC1 returned RAD54 inh 6.9, CFTR F508del cor -11.2, RAD52 inh -42.3, INS-1E GSIS act 105.9*, EWS-Fli block 24.9 and LGR2 inh -1.1.

Screening results from PubChem BioAssay.
